Drawing on PubChem BioAssay AID485314 (National Center for Advancing Translational Sciences (NCATS), 2010), this text covers Potency for 66 compounds.

Each structure is given as a SMILES string. Out of some 340,000 compounds screened, about 4,500 (1.3%) were called active. About 5% were inconclusive and are not listed. Calls follow the shape of the dose curve; as a rule, active = well fitted inhibition curve with a large enough effect; inconclusive = small, poorly fitted or top-dose-only effect, or another doubt; inactive = no such curve, though single readings can be large or run the other way. The entries come from a sample that favours actives as a whole. A call without a number means that no potency is given here.
Potency is read from the fitted curve at half-maximal effect.

This assay deals with DNA polymerase beta (Homo sapiens) (UniProt P06746). Description: qHTS Assay for Inhibitors of DNA Polymerase Beta. The conditions noted are these: Pol beta primer extension/strand displacement, fluorescence kinetic; series mostly up to 114 µM. Put shortly: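 Preincubation: enzyme (10 nM) with compound, 15 min, RT. Reaction: substrate added to 50 nM final. Reads: 0 and 10 min. Analysis: normalized, Hill fit.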
For the compound `Cc1cc(C)n2nc(SCC(=O)NC(=O)NCc3ccco3)nc2n1`, the Potency result is “inactive”. For the compound `CCOC(=O)c1ccc(NC(=O)CNC(=O)c2ccco2)cc1`, the Potency was 56.2 µM (active). In the case of `CSCCC(NC(=O)c1ccco1)C(=O)OCC(=O)Nc1ncc(Cl)c(C)c1Cl` (stereo unspecified), the Potency result is “inactive”. With `CCOCCn1c(C(C)C)nc2ccccc21`, the Potency entry was “inactive”. Consider `c1ccc2cc3c(NCCN4CCOCC4)ccnc3cc2c1`, for which the Potency was 14.1 µM (active). For the compound `CNc1nnc(-c2ccco2)s1`, the Potency entry was “inactive”.

Take `Cc1ccc(CN2CCC(CNC(=O)c3cnn(-c4ccccc4Cl)c3C3CCN(C(=O)OC(C)(C)C)CC3)CC2)cc1`: the Potency result is “inactive”.

Turning to `COCCCn1c(SCC(=O)NC2CCCC2)nnc1-c1ccccc1`, the Potency result was “inactive”.

Take `CCOc1ccccc1/C=c1\sc2nc(-c3ccco3)nn2c1=O`: the Potency was 11.2 µM (active). In the case of `Cc1ccccc1OCCOc1ccc([N+](=O)[O-])cc1/C=N/n1cnnc1`, the Potency entry is “inactive”. For `CSc1cccc(NC(=O)CN2C(=O)CCc3cc(S(=O)(=O)N4CCCCC4)ccc32)c1`, the Potency result was “inactive”. For the compound `O=C(Nc1ccc(S(=O)(=O)Nc2nccs2)cc1)c1cc(=O)[nH]c2ccccc12`, the Potency result is “inactive”. As for `CCc1cc2c(-c3ccccc3)cc(=O)oc2c2c1OCN(Cc1ccc(C)cc1)C2`, the Potency result was “inactive”. For the compound `Cc1cc(C)c(-c2n[nH]c3c2C(c2ccccc2F)N(CCO)C3=O)c(O)c1` (stereo unspecified), the Potency entry was “inactive”. On to `CCCn1c2ccccc2c2cnn(CC(=O)N(C)c3ccccc3CC)c(=O)c21`, for which the Potency entry is “inactive”. For `COc1ccccc1OCCOc1ccc(/C=C2\C(=N)N3N=C(C)SC3=NC2=O)cc1`, the Potency result was “inactive”. In the case of `COC(=O)c1ccccc1NS(=O)(=O)c1ccc2c(c1)CCCN2C(C)=O`, the Potency entry is “inactive”. Take `CCOc1cc(-c2nnc(SCC(=O)NC3CCCC3)nc2-c2ccc(OC)c(OCC)c2)ccc1OC`: the Potency result is “inactive”. On to `CSc1nnc(SCc2nc3sc(C(=O)O)c(C)c3c(=O)[nH]2)s1`, for which the Potency was 6.31 µM (active).

As to `Cc1ccc2cccc(NC(=O)C(C)Oc3ccc(C)c(C)c3)c2n1` (stereo unspecified), the Potency result was “inactive”.

As for `C/C=C\C=C\C(=O)N1CC2(CC(c3cccc(NC(=O)/C(C)=C\C)c3)=NO2)C[C@H]1C(N)=O` (stereo partly specified), the Potency entry is “inactive”. Consider `Cc1ccc(NNC(=O)C2CCC2)cc1C`, for which the Potency result is “inactive”. On to `O=C(CCS(=O)(=O)c1ccc(Br)cc1)NCCc1ccc(Cl)cc1`, for which the Potency is 39.8 µM (active).

For `CCOC(=O)c1ccc(NC(=O)c2c(NCc3cccs3)sc3c2CCCC3)cc1`, the Potency entry was “inactive”. As to `COc1ccc(C(=O)/C=C/c2cccnc2)c(OC)c1`, the Potency result is “inactive”. For `O=C(NCc1ccccc1Cl)C1=Cc2cc(Br)ccc2OC1`, the Potency result is “inactive”. As for `Cc1ccc(Cc2nc3ccccc3nc2SCC(=O)Nc2cccc(C(F)(F)F)c2)cc1`, the entry is “inactive”; as for `CCn1cc(C(=O)NCc2ccccc2)c(=O)c2cc(S(=O)(=O)N3CCCCC3)ccc21`, “inactive”; as for `COc1ccc2[nH]c(C(=O)N/N=C/c3cc(OC)c(OC)c(OC)c3)cc2c1`, 8.91 µM (active).

As for `CC(=C/c1ccccc1)/C=N/NC(=O)c1cc(C)oc1C`, the Potency entry is “inactive”. For `Cn1c(NN)nc2sc3c(c2c1=O)CCC3`, the Potency was 89.1 µM (active). For the compound `Nc1ccc(-c2sc(N)nc2-c2ccccc2)cc1`, the Potency entry was “inactive”. For `CCc1ccc(NC(=O)c2cc(S(=O)(=O)NC3CCCCCC3)ccc2F)cc1`, the Potency entry is “inactive”. Turning to `CCOc1ccc2nc(N3CCCC(C(=O)Nc4cc(C)ccc4C)C3)sc2c1` (stereo unspecified), the Potency result is “inactive”. Turning to `Cc1cccc(N2CCN(S(=O)(=O)c3ccc4[nH]c(=O)c(=O)[nH]c4c3)CC2C)c1` (stereo unspecified), the Potency is 25.1 µM (active). Regarding `O=C(Nc1nnc(Cc2ccccc2)s1)c1cnccn1`, the Potency result was “inactive”. In the case of `Cc1ccc(OC(=O)CCC(=O)Nc2ccc(Br)cc2)cc1`, the Potency result was “inactive”.

With `COc1cccc(NC(=O)CSC2=Nc3ccccc3C3=NC(CC(=O)NC4CCCCC4)C(=O)N23)c1` (stereo unspecified), the Potency entry was “inactive”. As for `C=CCOC(=O)C1=C[C@@H](c2ccccc2)C[C@@H](OCc2ccc(CO)cc2)O1`, the entry is “inactive”. Consider `COc1cc(CNCCSc2nnnn2C)ccc1OCc1ccc(Cl)cc1Cl`, for which the Potency entry was “inactive”. For the compound `CCOC(=O)c1c(NC(=O)/C=C/c2ccco2)sc(C)c1C`, the Potency result is “inactive”.

As for `COc1ccc(C(=O)/C=C/c2ccc(-c3ccccc3)cc2)cc1CSCC(=O)O`, the Potency result was “inactive”. For `COc1ccc(-c2nc3sc(CCNC(=O)C(C)(C)C)c(C)n3n2)cc1`, the Potency result is “inactive”. As for `Cc1cccc(N2CCN(S(=O)(=O)c3ccc4[nH]c5c(c4c3)CCCCC5)CC2)c1C`, the entry is “inactive”. For the compound `CCCNC(=S)N1CCCC(c2nc3ccccc3[nH]2)C1` (stereo unspecified), the Potency entry is “inactive”. As to `COc1ccc(Cl)cc1-n1c(CCC(=O)O)ccc1-c1ccc(C)cc1`, the Potency result is “inactive”. As for `Cc1ccc(-n2ncc3c(NCCCn4ccnc4)ncnc32)cc1Cl`, the Potency entry is “inactive”. With `Nc1c(Cl)cc(S(N)(=O)=O)cc1S(N)(=O)=O`, the Potency was 25.1 µM (active). On to `Cc1ccc(NC(=O)c2nc(S(=O)(=O)Cc3cccc(C)c3)ncc2Cl)cc1`, for which the Potency result was “inactive”. In the case of `Cc1ccc(Cn2c(CNC(=O)Cc3cccc(C)c3)nc3cccnc32)cc1`, the Potency result was “inactive”.

As to `O=C(CN1CCN(S(=O)(=O)/C=C/c2ccccc2)CC1)NC(=O)NCc1ccco1`, the Potency is 25.1 µM (active).

On to `COc1ccccc1NC(=O)C1=C(C)Nc2nc(SCC(=O)c3ccc(C)cc3)nn2C1c1ccccc1C` (stereo unspecified), for which the Potency result is “inactive”. As for `Cc1cc(/C=C2/SC(=O)N(CC(=O)N3CCCC3)C2=O)c(C)n1C`, the Potency result was “inactive”. For the compound `O=C(CSc1nc2ccccc2c(=O)[nH]1)Nc1nc(-c2ccc(Br)cc2)cs1`, the Potency was 4.47 µM (active). In the case of `O=C(NCCc1ccccc1)c1ccc2c(c1)N(Cc1ccc(F)cc1)C(=O)c1ccccc1S2(=O)=O` it was “inactive”; in that of `CCCOc1cccc(C(=O)Nc2cccc(NC(=O)c3ccc(C(C)(C)C)cc3)c2)c1`, “inactive”; in that of `COc1cccc(-c2nnc3n(CCc4ccccc4)c(=O)c4ccccc4n23)c1O`, “inactive”.

Consider `COc1ccc(-c2nc(SCC(=O)N3CCCCC3C)n[nH]2)cc1` (stereo unspecified), for which the Potency entry is “inactive”. As for `CCS(=O)(=O)c1cc([N+](=O)[O-])c(Sc2ccccc2N)s1`, the Potency entry is “inactive”. On to `COc1ccccc1OCC(=O)Nc1nnc2n1CCS2`, for which the Potency result was “inactive”.

With `O=C(CSc1nccn1Cc1ccc(F)cc1)NCc1ccccc1`, the Potency result is “inactive”. In the case of `Cc1ccc(C(=O)NC(C)c2ccccc2)cc1Br` (stereo unspecified), the Potency entry is “inactive”.

For the compound `Cc1cccc(N2CCN(S(=O)(=O)c3ccc(-c4cc(C)no4)s3)CC2C)c1` (stereo unspecified), the Potency entry was “inactive”. As to `CCCCN(C)S(=O)(=O)c1ccc(C(=O)Nc2sc3c(c2C(N)=O)CC(C)(C)NC3(C)C)cc1`, the Potency entry is “inactive”. With `Cc1ccc(OCC(=O)NCCCNC(=O)c2ccco2)cc1C`, the Potency entry was “inactive”. `CCC(=O)N1c2ccc(S(=O)(=O)NCc3ccco3)cc2CC1C` (stereo unspecified): the Potency is 0.398 µM (active).
